Data from PubChem BioAssay (NCATS).
Records with an inconclusive call do not appear. Calls of active or inactive are those of the source. Calls follow the shape of the dose curve; as a rule, active = well fitted cell-killing curve with a large enough effect; inconclusive = small, poorly fitted or top-dose-only effect, or effect the other way; inactive = no such curve, though single readings can be large or run the other way.

Assay: Quantitative High-Throughput drug screen in 47 multiple myeloma cell lines against the NCATS MIPE library collection: KMS26_JCRB cell viability assay (AID 1918975); also: nearly all actives have a fitted effect of over 45% in size
Conditions: KMS26 myeloma cells viability, CellTiter-Glo ATP, 48 h; series mostly up to 45.8 µM
Description: PI: Beverly A. Mock Ph.D.
Laboratory of Cancer Biology and Genetics,
Center for Cancer Research, National Cancer Institute,
National Institute of Health, Bethesda, Maryland
Drug resistance and disease progression are common in multiple myeloma (MM) patients, underscoring the need for new therapeutic combinations. […] We hypothesized that effective combinations would reduce MYC expression and enhance p16 activity. […] These preclinical data identify potentially useful drug combinations for evaluation in drug-resistant MM and reveal potential mechanisms of combined drug sensitivity.
Described herein is the primary MIPE qHTS used to cherrypick compounds. Validated compounds were then further tested for potential synergistic activiy.
[1] Peat TJ, Gaikwad SM, Dubois W, Gyabaah-Kessie N, Zhang S, Gorjifard S, Phyo Z, Andres M, Hughitt VK, Simpson RM, Miller MA, Girvin AT, Taylor A, Williams D, D'Antonio N, Zhang Y, Rajagopalan A, Flietner E, Wilson K, Zhang X, Shinn P, Klumpp-Thomas C, McKnight C, Itkin Z, Chen L, Kazandijian D, Zhang J, Michalowski AM, Simmons JK, Keats J, Thomas CJ, Mock BA. Drug combinations identified by high-throughput screening promote cell cycle transition and upregulate Smad pathways in myeloma. Cancer Lett. 2023 Aug 1;568:216284. doi: 10.1016/j.canlet.2023.216284. Epub 2023 Jun 24. PMID: 37356470; PMCID: PMC10408729.
SEQUENCE No. (e.g., 1, 2, 3, etc.); […] (e.g., Cells, Incubation, Reagent, etc.); VALUE and DESCRIPTION.
1; Cells; 5 uL; white, solid bottom 1536-well Greiner assay plate.
2; Compounds; 23 nL; Kalypsis pin tool (Wako USA) equipped with a 1536-well pin head to transfer to the assay plates.
3; Incubation; 48 hours; 37C incubation.
4; Reagent;5uL; CellTiter Glo (Promega).
5; Detector; 425V; Luminescence; Viewlux PerkinElmer.
NOTES (numbers refer to Sequence numbers above)
1. The cell-based screening methods employed in this study were like those previously published. Briefly, the corresponding myeloma cell lines were screened in 1,536-well plates with 500 cells, 5-uL per well for inhibition of cell viability (assessed by measuring ATP levels with CellTiterGlo).
2. NCATS MIPE 4.0 library of approved and investigational drugs were added using the Kalypsis pin tool. Wells treated with DMSO only for 100% viability and media only wells for 0% viability were used as controls.
3. The assay plates were covered and incubated for 48 hours in a 37C, 5% CO2 incubator with controlled humidity.
4. After 48 hours, CellTilter-GloTM luminescent substrate mix (Promega) reagent was added to the assay plate and plates we incubated for 5 min at room temperature.
5. Signal was measured as median relative luminescence units on a ViewLux (PerkinElmer) multiplate reader.
[1] Heske CM, Davis MI, Baumgart JT, Wilson K, Gormally MV, Chen L, Zhang X, Ceribelli M, Duveau DY, Guha R, Ferrer M, Arnaldez FI, Ji J, Tran HL, Zhang Y, Mendoza A, Helman LJ, Thomas CJ. Matrix Screen Identifies Synergistic Combination of PARP Inhibitors and Nicotinamide Phosphoribosyltransferase (NAMPT) Inhibitors in Ewing Sarcoma. Clin Cancer Res. 2017 Dec 1;23(23):7301-7311. doi: 10.1158/1078-0432.CCR-17-1121. Epub 2017 Sep 12. PMID: 28899971; PMCID: PMC6636827.
Potency is read from the fitted curve at half-maximal effect.

| SMILES | Potency |
| --- | --- |
| CC(C)C(=O)Nc1ncc(-c2cc(C(F)F)nn2-c2c(Cl)cccc2Cl)s1 | 18.7 µM (active) |
| CCn1c(C(=O)N(C2CC2)C2CC2)cc2c3c(ncn3C)c(Nc3cc(C)n(C)n3)nc21 | inactive |
| COC[C@@H](c1ccc(C(F)(F)F)cc1)N1CCN(C2(C)CCN(C(=O)c3c(C)ncnc3C)CC2)C[C@H]1C | inactive |
| Cc1c(O)cccc1C(=O)N[C@@H](CSc1ccccc1)[C@H](O)CN1C[C@H]2CCCC[C@@H]2C[C@@H]1C(=O)NC(C)(C)C | 29.6 µM (active) |
| CN(C)C1CCN(C(=O)c2ccc(NC(=O)Nc3nc(N4CCOCC4)nc(N4CCOCC4)n3)cc2)CC1 | 0.0209 µM (active) |
| O=C(CCc1ccc(O)cc1)c1c(O)cc(O)cc1O[C@@H]1O[C@H](CO)[C@H](O)[C@H](O)[C@H]1O | inactive |
| CCCCCN(C)CCC(O)(P(=O)(O)O)P(=O)(O)O | inactive |
| O=c1cc(N2CCOCC2)oc2c(-c3cccc4c3sc3ccccc34)cccc12 | 20.9 µM (active) |
| CO[C@H]1C=CO[C@@]2(C)Oc3c(C)c(O)c4c(O)c(c5c(c4c3C2=O)NC2(CCN(CC(C)C)CC2)N=5)=NC(=O)C(C)=CC=C[C@H](C)[C@H](O)[C@@H](C)[C@@H](O)[C@@H](C)[C@H](OC(C)=O)[C@H]1C | inactive |
| CCC(=O)NC[C@H](Cc1ccc(OCCc2nc(-c3ccccc3)oc2C)cc1)NC(C)=CC(=O)c1ccc(C(F)(F)F)cc1 | 20.9 µM (active) |
| O=C1Nc2ccc(Cl)cc2C(C#CC2CC2)(C(F)(F)F)O1 (stereo not given) | 23.5 µM (active) |
| NS(=O)(=O)c1cccc2c1C(=O)c1cccc(O)c1C2=O | 0.662 µM (active) |
| O=C(NC1CCOCC1)c1ccc(-c2cc(-c3cn[nH]c3-c3ccccn3)ccn2)cc1 | inactive |
| CC(=O)Nc1ccc([C@H](C)C(=O)Nc2ncc(C(C)C)s2)cc1 | 1.32 µM (active) |
| CO[C@H]1C[C@@H]2CC[C@@H](C)[C@@](O)(O2)C(=O)C(=O)N2CCCC[C@@H]2C(=O)O[C@H]([C@@H](C)C[C@@H]2CC[C@H](O)[C@H](OC)C2)CC(=O)[C@H](C)C=C(C)[C@@H](O)[C@@H](OC)C(=O)[C@H](C)C[C@H](C)C=CC=CC=C1C | inactive |
| COc1cc2ncnc(-n3nc(-c4ccccn4)nc3N)c2cc1OC | 14.8 µM (active) |
| O=C(Nc1c(Cl)cncc1Cl)c1ccc(OC(F)F)c(OCC2CC2)c1 | inactive |
| O=C1NC(=O)C(=Cc2ccc3c(c2)OC(F)(F)O3)S1 | 18.7 µM (active) |
| CC(C)(C)C(=O)Oc1ccc2c(c1)nc(NC(=O)c1cccc([N+](=O)[O-])c1)n2CCCO | inactive |
| Nc1nc(F)nc2c1ncn2[C@@H]1O[C@H](COP(=O)(O)O)[C@@H](O)[C@H]1O | inactive |

| SMILES | Potency |
| --- | --- |
| CN(C)c1cc(NC(=O)CNC(C)(C)C)c(O)c2c1C[C@@H]1C[C@H]3[C@H](N(C)C)C(=O)C(C(N)=O)=C(O)[C@@]3(O)C(=O)C1=C2O | inactive |
| Oc1ccc(C2=Cc3ccc(O)cc3OC2)cc1 | 8.33 µM (active) |
| Clc1ccc(-c2nc3sccn3c2C=NOCc2ccc(Cl)c(Cl)c2)cc1 | inactive |
| O=C(O)[C@H]1O[C@H](Oc2cc3oc(-c4ccccc4)cc(=O)c3c(O)c2O)[C@H](O)[C@@H](O)[C@H]1O | 20.9 µM (active) |
| COc1cc2ncnc(Nc3ccc(F)c(Cl)c3)c2cc1OCCCN1CCOCC1 | 38.2 µM (active) |
| Nc1ncnc2c1ncn2[C@@H]1O[C@@H](CO)[C@H](O)[C@H]1O | inactive |
| O=C1C(Cl)=C(NCCN2CCOCC2)C(=O)c2ncccc21 | 6.62 µM (active) |
| COc1ccc(-c2oc3c(CC=C(C)C)c(OC4O[C@H](CO)[C@@H](O)[C@H](O)[C@@H]4O)cc(O)c3c(=O)c2OC2O[C@@H](C)[C@H](O)[C@@H](O)[C@@H]2O)cc1 (stereo not given in full) | 23.5 µM (active) |
| C[C@]12CC[C@@H]3c4ccc(O)cc4CC[C@H]3[C@H]1C[C@@H](O)[C@H]2O | 0.0418 µM (active) |
| CCCCCNC(=O)N1CCC(CN(Cc2ccc(Cl)cc2)Cc2ccc([N+](=O)[O-])s2)C1 (stereo not given) | 23.5 µM (active) |
| COc1cc2nc(-c3ccc(N4CCN(C)CC4)cc3)nc(NCCN3CCOCC3)c2cc1OC | 0.0372 µM (active) |
| Cc1[nH]c(C=C2C(=O)Nc3ccc(S(=O)(=O)Cc4c(Cl)cccc4Cl)cc32)c(C)c1C(=O)N1CCC[C@H]1CN1CCCC1 | 23.5 µM (active) |
| Nc1ncnc2c1ncn2[C@@H]1O[C@H](CO)C[C@@H]1O | inactive |
| Cc1ccc(C(=O)Nc2cccc(C(F)(F)F)c2)cc1Nc1nc(-c2cccnc2)nc2c1cnn2C | 13.2 µM (active) |
| CC(C)(Cc1ccc2ccccc2c1)NC[C@@H](O)COc1cccc(Cl)c1C#N | inactive |
| CCS(=O)(=O)N1CC(CC#N)(n2cc(-c3ncnc4[nH]ccc34)cn2)C1 | 16.6 µM (active) |
| NC(CO)(CO)CCc1ccc(Sc2cccc(OCc3ccccc3)c2)cc1Cl | 18.7 µM (active) |
| OC[C@H]1O[C@@H](n2cnc3c2NC=NC[C@@H]3O)C[C@H]1O | inactive |
| CC(C)C[C@H](CC(=O)O)C(=O)N[C@@H](Cc1c[nH]c2ccccc12)C(=O)N[C@@H](C)c1ccccc1 | inactive |
| CCOC(=O)C1=C(N)Oc2ccc(Br)cc2C1C(C#N)C(=O)OCC (stereo not given) | 14.8 µM (active) |
